An excerpt weighted towards active compounds, which were near 1.7% of everything screened.
Myeloid diff 2: myeloid differentiation induction; calls only at 10 µM; AID 624256; ER-HoxA9 myeloid progenitors, lysozyme-GFP differentiation, flow cytometry; 1% of 360,000 active;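 active = normalized GFP-positive differentiation at or above the plate's own cutoff, the solvent-only control mean plus 3 SD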;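 note: cells exposed to compound for four days before flow analysis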
TLR9-MyD88 block: inhibitors of human TLR9-MyD88 binding | 0.21% of 340,000 active | CHO BLA complementation TLR9-MyD88, CCF4 FRET ratio | inhibition, % at 4.98 µM | AID 504734;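 active = inhibition above the mean over all tested compounds plus 3 SD, cut at about 21% in these data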
TLR4 MyD88 comp: inhibitors of human TLR4-MyD88 binding; inhibition, % at 8.4 µM; AID 861; 0.18% of 200,000 active; HeLa CL3-4 TLR4/MyD88 BLA complementation, FRET ratio; in the data active = inhibition above about 25%
NOD2 RIPK2 PPI: inhibitors of human NOD2-RIPK2 interaction; inhibition, % at 4.98 µM; AID 624267; O43353; CHO BLA complementation NOD2-RIPK2, CCF4 ratio; 0.38% of 360,000 active; in the data active = inhibition above about 21%
Target sequence (O43353 whole entry, looked up): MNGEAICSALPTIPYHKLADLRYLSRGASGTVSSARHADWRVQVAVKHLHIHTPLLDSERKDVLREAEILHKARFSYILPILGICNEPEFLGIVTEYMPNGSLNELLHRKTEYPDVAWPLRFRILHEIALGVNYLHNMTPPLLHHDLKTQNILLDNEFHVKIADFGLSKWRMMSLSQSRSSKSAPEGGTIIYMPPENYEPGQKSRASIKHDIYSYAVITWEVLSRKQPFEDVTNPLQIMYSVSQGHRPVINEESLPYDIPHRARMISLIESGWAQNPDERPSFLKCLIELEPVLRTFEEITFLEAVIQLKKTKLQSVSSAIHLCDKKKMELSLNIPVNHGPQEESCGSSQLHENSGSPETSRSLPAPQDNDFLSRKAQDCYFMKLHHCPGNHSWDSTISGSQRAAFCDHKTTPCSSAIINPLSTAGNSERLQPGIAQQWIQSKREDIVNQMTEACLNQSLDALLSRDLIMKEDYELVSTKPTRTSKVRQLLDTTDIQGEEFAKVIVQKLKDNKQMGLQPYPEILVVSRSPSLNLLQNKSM
ABCB6 inh 2: blocks the human ABCB6 transporter | Q9NP58 | K562-ABCB6 porphyrin accumulation, flow cytometry, 1 h; hits give low values | fluorescence ratio to DMSO, % at 10 µM | 0.19% of 360,000 active;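 active = fluorescence ratio to DMSO below 75%, the collection mean minus 3 SD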;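 note: signal is porphyrin accumulated inside mitochondria; lower ratio means ABCB6 inhibition with less porphyrin fluorescence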
Myeloid diff CP1: promotes myeloid progenitor differentiation | AID 651706 | ER-HoxA9 myeloid progenitors, GFP/Mac1 double-positive flow | calls only | 2% of 2,300 active | shares compounds with Myeloid diff 2;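 active = share of green or green-and-red cells above 9 and 9% in run 1 or 4 and 3% in run 2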
GFP autofluor: counter-screen for myeloid differentiation promoters: compound fluorescence. shares compounds with Myeloid diff 2. ER-HoxA9 myeloid progenitors, no estrogen, GFP autofluorescence flow cytometry; vehicle wells 0%, positive control 100%. fluorescence response, % (no concentration beside the values). 7.4% of 2,300 active. AID 651707;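 active = over 5% cells positive for green fluorescent reporter, or over 2% positive for both it and APC stain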
Hits are given with their value; n = inactive; u = inconclusive; x = not tested or not shown; + = active, no number.

SMILES	Myeloid diff 2	TLR9-MyD88 block	TLR4 MyD88 comp	NOD2 RIPK2 PPI	ABCB6 inh 2	Myeloid diff CP1	GFP autofluor
O=C(NCCNS(=O)(=O)c1cccc(C(F)(F)F)c1)c1cc(OCC(F)(F)F)ccc1OCC(F)(F)F	n	n	n	n	n	n	n
CC(=O)N(C)c1ccc(C=C2C=Cc3ccccc32)cc1	n	n	x	n	n	x	x
O=C(Cc1cn2ccsc2n1)NCCc1ccc(F)cc1	n	n	n	n	n	n	n
c1cc(-c2cc3nc(NC4CCCCC4)ccn3n2)ccc1OCCN1CCOCC1	n	x	x	n	n	n	n
CC1(C(=O)NCc2ccccn2)CCN1C(=O)Cc1ccc(Cl)cc1Cl (centres undefined)	n	x	x	n	n	x	x
CC(C)N(C(=O)[C@H]1C[C@H](CC(=O)NCc2cccc(C(F)(F)F)c2)C(=O)N2CCc3c([nH]c4cc(-c5ccco5)ccc34)[C@]12C)C(C)C	u	n	x	n	n	n	n
NC(=O)NC(Cc1ccccc1)c1ccccc1 (centres undefined)	+	n	n	n	n	n	n
COc1ccc(-c2ccc3c(N)c(C(=O)NC(C)C)sc3n2)cc1OC	n	x	x	n	n	x	x
COc1ccc(-c2nnc(SCC(=O)N(C)C3CCS(=O)(=O)C3)n2C(C)C)cc1 (centres undefined)	n	n	x	n	n	x	x
Cc1ccc(S(=O)(=O)N2CCCCC2CCNC(=O)C(=O)Nc2ccccc2F)cc1 (centres undefined)	+	n	x	n	n	n	n
CCNC1=C(Cl)C(=O)c2ccccc2C1=O	n	n	n	n	n	x	x
C[C@H](CO)N1C[C@H](C)[C@@H](CN(C)C(=O)Oc2ccccc2)OCc2cn(nn2)CCCC1=O	n	n	x	n	n	n	n
O=C(O)c1ccc(N2CCCCCC2)c(N2C(=O)c3ccccc3C2=O)c1	n	n	n	n	n	x	x
COc1ccc(CC(=O)OCC(=O)Nc2ncc(Cl)c(C)c2Cl)cc1	n	n	x	n	n	x	x
CN1/C(=C\P(=O)(N(C)C)N(C)C)C(C)(C)c2ccccc21	+	n	n	n	n	n	81.8
Cc1ccc(NC(=O)c2cnccn2)cc1C	n	n	x	n	n	x	x
CCOP(=O)(OCC)/C(C#N)=C/c1ccc([N+](=O)[O-])cc1	n	n	x	n	n	n	n
Cc1cc(F)ccc1S(=O)(=O)Nc1ccc(C(=O)N2CCCCCC2)cc1	n	n	x	n	n	x	x
O=Cc1c(-c2ccccc2)cc2oc3ccccc3cc1-2	n	n	x	n	n	n	66
Cc1cc(Cl)c(S(N)(=O)=O)cc1OCC(N)=O	n	n	n	n	n	x	x
CC1C(=O)N(Cc2cn(CCC3OCCCO3)nn2)CCS(=O)(=O)N1Cc1ccc(-c2ccc(Cl)cc2)cc1 (centres undefined)	n	n	x	n	n	x	x
O=C1NC(=O)c2cc(NC(=O)C3CCCO3)ccc21 (centres undefined)	n	n	n	n	n	n	n
CCOc1cc(C(=O)Nc2ccc(C)cc2O)ccc1OCC(=O)N1CCOCC1	+	n	x	n	n	n	n
Cc1cc(C(=O)CN2C(=O)CCC2=O)c(C)n1Cc1ccccc1	+	n	n	n	n	n	n
NNc1nc2c(F)cc(F)cc2s1	+	n	n	n	n	n	n
SMILES	Myeloid diff 2	TLR9-MyD88 block	TLR4 MyD88 comp	NOD2 RIPK2 PPI	ABCB6 inh 2	Myeloid diff CP1	GFP autofluor
COc1ccccc1NC(=O)c1cccc(S(=O)(=O)N2CCN(c3ccccc3)CC2)c1	n	n	x	n	n	n	n
COc1ccc(-c2cc(C(=O)N3CCN(c4ncccn4)CC3)c3ccccc3n2)c(OC)c1	n	n	n	n	n	x	x
O=C(NC(=S)Nc1ccc(Cc2ccncc2)cc1)c1ccccc1	+	n	n	n	n	n	5.4
COc1ccc(Cl)cc1NC(=O)CC(=O)Nc1cc(Cl)ccc1OC	n	n	x	n	n	x	x
COc1ccc(CSc2nc(CSC)cc(N3CCOCC3)n2)cc1	+	n	n	n	n	n	n
COc1cc(/C=C2/SC(=O)NC2=O)ccc1Oc1ccc([N+](=O)[O-])cc1[N+](=O)[O-]	+	n	x	n	n	n	n
O=C(Cc1ccccc1)c1c[nH]c(C(=O)NC2CCCC2)c1	n	n	n	n	n	x	x
CC(C)(C)c1ccc(OCc2ccc(C(=O)NN)o2)cc1	+	n	x	n	n	n	n
O=C1CSc2ccc(S(=O)(=O)N3CCN(c4ccccc4F)CC3)cc2N1	n	n	x	n	n	x	x
CC(c1ccccc1)N1C(=O)CC(Sc2ncccc2C(=O)O)C1=O (centres undefined)	x	n	n	n	n	n	n
Cc1cc2c3c(c1C)C1(C(=O)N3C(C)(C)CC2C)C(C#N)=C(N)Oc2n[nH]c(C)c21 (centres undefined)	+	n	n	n	n	n	n
Cc1cccc(NC(=O)CNC(=O)CCc2nc3sc4c(c3c(=O)[nH]2)CCCC4)c1C	+	n	x	n	n	n	n
NNC(=O)c1ccc(COc2ccc(Br)cc2)o1	n	n	x	n	n	n	n
Cc1ccccc1-c1nnc(SCC(=O)NC2CCCC2)o1	n	n	x	n	n	x	x
Cc1ccccc1SCCNC(=O)CCc1ccccc1	x	x	n	x	x	x	x
C[C@H]1CN([C@@H](C)CO)C(=O)CCCn2nncc2CO[C@H]1CN(C)S(=O)(=O)c1cccc(F)c1	n	n	x	n	n	n	n
O=[N+]([O-])/C=C/c1cn(Cc2ccccc2)c2ccccc12	n	n	n	n	n	x	x
Cc1cccc(C(=O)OC(C)C(=O)NCC2CCCCC2)c1O (centres undefined)	n	n	x	n	n	x	x
CCN1C/C(=C/c2cccc([N+](=O)[O-])c2)C(=O)/C(=C/c2cccc([N+](=O)[O-])c2)C1	u	n	n	n	n	x	x
O=C1N[C@@H](Cc2ccccc2)COC(=O)[C@@H](Cc2ccc(F)cc2)CC/C=C/C[C@@H]1CC(=O)N(CCO)Cc1ccccc1	+	n	x	n	n	n	n
O=C(O)c1cc(NC(=O)C2CCCO2)cc(NC(=O)C2CCCO2)c1 (centres undefined)	+	n	n	n	n	n	n
COc1cccc(/C=C/C(=O)N2CCN(S(=O)(=O)c3ccccc3)CC2)c1	n	n	x	n	n	x	x
CC1C(=O)N(Cc2cn(CCC3OCCCO3)nn2)CCS(=O)(=O)N1Cc1ccc(-c2ccccc2)cc1 (centres undefined)	+	n	x	n	n	n	n
CC(C)N(C(=O)[C@H]1C[C@H](CC(=O)NCCC2=CCCCC2)C(=O)N2CCc3c([nH]c4cc(-c5ccco5)ccc34)[C@]12C)C(C)C	n	n	x	n	n	n	n
CCCCCNC(=O)C(c1ccc(C#N)cc1)n1c(=O)c(-c2ccco2)nc2ccccc21 (centres undefined)	n	x	x	n	x	n	n
COc1ccc(C2SCCN2S(=O)(=O)c2ccc(NC(C)=O)cc2)cc1 (centres undefined)	+	n	n	n	n	n	n

Screens deposited in PubChem by several laboratories.
